In all, about 1,300 compounds went through this assay and about 380 (29%) were called active. Another 37% or so got no clear call; they are omitted. Calls follow the shape of the dose curve; as a rule, active = well fitted inhibition curve with a large enough effect; inconclusive = small, poorly fitted or top-dose-only effect; inactive = flat fitted curve, though single readings scatter. The list shows a part of the results.
What follows are compounds tested against Thyrotropin receptor (Homo sapiens) (UniProt P16473) (assay: qHTS for antagonists of the Thyroid Stimulation Hormone Receptor: Hit Validation in Primary Screen). Conditions: TSHR-expressing cells, cAMP antagonist mode; series mostly up to 58 µM.
How it was run: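 Competitive HTRF detected cAMP in lysates of TSHR cells, read 30 minutes after antibody and d2 addition at room temperature. Before lysis, cells had 2 hours at 37 deg C with compound plus EC80 TSH, 4nM final.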
Also: nearly all actives have a fitted effect of over 80% in size.
Potency is read from the fitted curve at half-maximal effect.

Thyrotropin receptor (Homo sapiens), sequence (P16473 whole entry, looked up): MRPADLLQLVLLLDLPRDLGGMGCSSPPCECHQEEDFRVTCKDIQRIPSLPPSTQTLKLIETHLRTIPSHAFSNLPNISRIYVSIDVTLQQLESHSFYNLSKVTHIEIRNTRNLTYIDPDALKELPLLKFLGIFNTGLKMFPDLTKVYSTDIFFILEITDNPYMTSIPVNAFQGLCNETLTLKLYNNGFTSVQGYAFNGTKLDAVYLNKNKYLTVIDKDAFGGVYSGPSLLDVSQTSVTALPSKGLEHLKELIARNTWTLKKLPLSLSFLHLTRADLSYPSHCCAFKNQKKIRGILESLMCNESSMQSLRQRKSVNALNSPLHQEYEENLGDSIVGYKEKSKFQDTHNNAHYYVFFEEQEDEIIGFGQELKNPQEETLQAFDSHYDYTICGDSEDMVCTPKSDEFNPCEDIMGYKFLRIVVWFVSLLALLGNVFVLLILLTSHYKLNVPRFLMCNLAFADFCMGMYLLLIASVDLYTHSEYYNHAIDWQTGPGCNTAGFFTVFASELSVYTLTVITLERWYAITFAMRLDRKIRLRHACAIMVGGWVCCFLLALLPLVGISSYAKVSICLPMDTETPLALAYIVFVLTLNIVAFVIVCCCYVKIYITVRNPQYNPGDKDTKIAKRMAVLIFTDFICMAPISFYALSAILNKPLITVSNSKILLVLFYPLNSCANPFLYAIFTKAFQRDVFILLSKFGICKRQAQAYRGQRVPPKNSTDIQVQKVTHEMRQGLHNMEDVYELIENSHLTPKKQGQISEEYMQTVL

Potency, active:
O=C(COC(=O)C12CC3CC(CC(Br)(C3)C1)C2)Nc1cccc(S(=O)(=O)N2CCOCC2)c1 23.9 µM, COc1ccc(S(=O)(=O)Nc2ccccc2C(=O)Nc2nc(-c3ccc(F)cc3)cs2)cc1OC 3.38 µM, O=C(Nc1ccc(S(=O)(=O)N2CCCCC2)cc1)c1ccc(CN2CCOCC2)cc1 23.9 µM, COc1ccc(CCNC2=C(Cl)C(=O)N(CCc3ccccc3)C2=O)cc1OC 26.9 µM, Cc1cc2c(NCCc3ccccc3)ncnc2s1 23.9 µM, CCC(C)Sc1ccc(-c2nc3ccc(C)cn3c2NCc2ccccc2)cc1OC (configuration not stated) 21.3 µM, COc1ccc2[nH]c3c(NCCC4=CCCCC4)ncnc3c2c1 4.78 µM, CCCCNC(=O)c1sc(=S)n2c1[nH]c(=O)c1ccccc12 4.78 µM, O=C(Nc1nnc(C(F)(F)F)s1)c1ccc(Br)s1 10.7 µM, COC(=O)c1sc(-c2ccc(Cl)cc2)cc1NC(=O)/C=C/C(=O)O 30.1 µM, Cc1cc(C)c(S(=O)(=O)c2c(C)cccc2C)c(Cl)n1 23.9 µM, O=c1cc(C(F)(F)F)[nH]c2c(C(F)(F)F)cccc12 2.39 µM, CSc1nc(-c2ccc(Cl)cc2Cl)[nH]c(=O)c1C#N 6.75 µM, Nc1ncc(Br)cc1S(=O)(=O)Nc1cc(C(F)(F)F)cc(C(F)(F)F)c1 12 µM, N#Cc1ccc(NC(=O)Nc2ccc(Cl)cc2)cc1 7.57 µM, CC1CC1C(=O)N1CCN(S(=O)(=O)c2cc(C(F)(F)F)cc(C(F)(F)F)c2)CC1 (configuration not stated) 30.1 µM, Cc1cc(C(=O)COC(=O)c2ccc(O)cc2O)c(C)n1-c1ccccc1 23.9 µM, O=C(O)c1ccc(NC2=C/C(=N/S(=O)(=O)c3ccccc3)c3ccccc3C2=O)cc1 21.3 µM, Cn1c(=O)c([N+](=O)[O-])c(Cl)c2ccccc21 30.1 µM, CCN(CC)c1ccc(NC2=C(Cl)C(=O)c3ccccc3C2=O)cc1 23.9 µM, COc1ccc(-c2cc(-c3nc4ccccn4c3NCc3ccccc3)ccc2OC)cc1 2.69 µM, Cc1ccc(CS(=O)(=O)c2ncc(Cl)c(C(=O)Nc3nnc(C(C)C)s3)n2)cc1 23.9 µM, N#Cc1ccc(Nc2nc(-c3ccc(O)cc3O)cs2)cc1C(F)(F)F 23.9 µM, Cc1cc(Cl)c(S(=O)(=O)N2CCSCC2)cc1OCC(=O)NC1CCCCC1 23.9 µM, Cc1ccc(S(=O)(=O)Nc2ccc(N=Nc3ccc(O)cc3)cc2)cc1 30.1 µM, Cc1ccccc1-n1sc2cc(F)ccc2c1=O 19 µM, CCOC(=O)c1c(NC(=O)/C=C/C(=O)O)sc(C)c1-c1ccc(Cl)cc1 21.3 µM, COc1ccc(CCNC(=O)c2ccc(-c3ccc([N+](=O)[O-])cc3Cl)o2)cc1OC 23.9 µM, N#CC1=C(N)NC(SCc2ccc(Br)cc2)=C(C#N)C12CCCCC2 23.9 µM

Potency, inactive:
CNc1c(NC(=O)c2ccc3c(c2)OCO3)c(=O)oc2ccccc12, CCOCCCNC(=O)C(NC(=O)c1ccc(=O)[nH]c1)c1ccc(Cl)cc1 (configuration not stated), COc1ccc(CNC(=O)C(C)OC(=O)c2cccs2)cc1 (configuration not stated), COc1ccc(-c2nnc(NC(=O)c3ccc4c(c3)OCCO4)o2)cc1, CCOP(=O)(Cc1ccc(C(C)(C)CC(C)=O)o1)OCC, COC(=O)c1ccc(NC(=O)c2ccccc2)o1, CCOc1ccccc1/C=C/c1onc(C)c1S(=O)(=O)N1CCC(C(=O)N2CCCCCC2)CC1, CC1CCCN(S(=O)(=O)c2csc(C(N)=O)c2)C1 (configuration not stated), CCN(C(=O)CN1C(=O)COc2ccc(S(=O)(=O)N3CCOCC3)cc21)c1ccc(OC)cc1, CCOc1ccccc1NC(=O)C1(S(=O)(=O)c2ccc(Cl)cc2)CC1, Cc1c(C(=O)OC/C(O)=C(\C#N)c2nc3ccccc3[nH]2)oc2ccc(Br)cc12, COc1ccc(S(=O)(=O)NCCc2cn3nc(C)c(C)nc3n2)cc1F, COc1ccc(/C=C/C(=O)N2CCN(C)CC2)cc1OC, CC(C)OCCCn1c(=O)c2ccccc2n2c(CCC(=O)NC3CCN(Cc4ccccc4)CC3)nnc12, C(=N\N1CCN(Cc2cccc3ccccc23)CC1)/c1cccnc1, O=C(c1ccc2c(=O)n(Cc3ccc4c(c3)OCO4)c(=S)[nH]c2c1)N1CCCCC1, CC(=O)N1c2ccc(S(=O)(=O)NCCC(=O)Nc3cccc(Cl)c3)cc2CC1C (configuration not stated), O=C(COc1ccc(Cl)cc1)NCc1nnc(SCC(=O)NC2CCCCC2)o1, CC(=O)N1c2ccc(S(=O)(=O)N3CCC(C(=O)NC(C)c4ccccc4)CC3)cc2CC1C (configuration not stated), COc1cc(/C=C/C(=O)c2ccc(NS(=O)(=O)c3ccc(C)cc3)cc2)ccc1OC(F)F, CCCN1CCN(CCCNC(=O)Cn2nc(C)n3c(cc4cc(OC)ccc43)c2=O)CC1, CCCCCCSc1ccc(-c2nc3ccc(Cl)cn3c2NCCCC)cc1OC, CSc1cccc(NC(=O)CN2C(=O)COc3ccc(S(=O)(=O)N4CCOCC4)cc32)c1, COc1cccc(O)c1CN1CCC(C(=O)Nc2ccc(Oc3cccnc3)cc2)CC1, Cc1ccc(CN2C(=O)c3ccccc3Sc3ccc(C(=O)NCCCN4CCOCC4)cc32)cc1, Cc1ccc(CN2C(=O)c3ccccc3Sc3ccc(C(=O)NCCN4CCOCC4)cc32)cc1, CCN(c1ccccc1)S(=O)(=O)c1ccc(C(=O)N(CCCN(C)C)c2nc3cc4c(cc3s2)OCO4)cc1, CN(C)/C=C(/C(=O)c1ccc(Cl)cc1)S(=O)(=O)c1ccc(Cl)cc1, Cn1c(CNC(=O)C(Cc2ccccc2)NC(=O)c2ccccc2)cc(=O)n(C)c1=O (configuration not stated), COc1ccc(NS(=O)(=O)c2cc(NC(=O)/C=C/c3cc(OC)ccc3OC)ccc2N2CCCCC2)cc1, COC(=O)CN1C(=O)COc2ccc(S(=O)(=O)N3CCCC3)cc21, CN1C(=O)/C(=C/c2ccc(OCc3ccccc3F)cc2)NC1=S, CS(=O)(=O)N(CC(=O)N1CCOCC1)c1cccc(F)c1

From PubChem BioAssay AID602292 (National Center for Advancing Translational Sciences (NCATS), 2012)
